Screening data: PubChem, Broad Institute
Sampled rows, rich in hits. Any-hit rate of the full collection: about 7.8%.
NOMO-1 viab: STK33 inhibitor candidate reducing NOMO-1 cell viability | actives 7.5% (n = 37,000) | AID 2330 | inhibition, % (no concentration beside the values) | NOMO-1 AML viability, CellTiter-Glo luminescence, 72 h; in the data active means inhibition above about 80%; inconclusive means no clear call, values can overlap the other calls
PD-1 reversal: activators reversing PD-1 mediated T-cell inhibition; activation, % (test concentration not listed); primary human CD4 T cells, PD-L1 beads, CellTiter-Glo 96 h; AID 2316; 29,000 tested, under 10 active; call rule not given here
MITF inhib: blocks MITF activity; actives 0.28% (n = 37,000); TRPM1 promoter luciferase, luminescence, 24 h; inhibition, % (no concentration beside the values); AID 2240; in the data active means inhibition above about 85%; inconclusive means no clear call, values can overlap the other calls; inactive means below about 68%;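 further: human melanocyte line stably carrying TRPM1 promoter luciferase reporter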
Shh pathway inh: blocks Sonic Hedgehog signaling | Shh-LIGHT2 Gli-luciferase reporter, 30 h | inhibition, % (no concentration beside the values) | actives 2.1% (n = 22,000);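 active means mean inhibition across valid replicates above about 65%, limit read from the data; inconclusive means mean under the limit, yet half or more replicates past it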;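 further: pathway switched on by Shh-conditioned medium diluted 1 in 25 in low serum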
Hits are given with their value; 0 = inactive; ? = inconclusive; - = not tested or not shown.

SMILES	NOMO-1 viab	PD-1 reversal	MITF inhib	Shh pathway inh
CC(C)(C)c1cc2oc3c(c2c(C=NCc2ccncc2)c1O)CCCC3	0	0	0	0
Cc1ccc(C(Nc2ccccn2)c2ccc3cccnc3c2O)cc1 (configuration not stated)	112	-	0	-
C[C@H]1CC[C@@H]2[C@@H](C(=O)c3c(O)c([C@]4(O)CC[C@@H](O)[C@H]5O[C@H]54)cn(O)c3=O)[C@@H](C)C=C[C@H]2C1	120	0	0	94
C[C@@H]1CN([C@H](C)CO)C(=O)c2cccc(N(C)C)c2O[C@@H]1CN(C)Cc1ccc(C(=O)Nc2ccccc2N)cc1	127	0	0	-
CSc1c(CC(=O)NN)n(C)c2ccccc12	0	0	0	0
CCCCN1C(=O)[C@H]2Cc3c([nH]c4ccccc34)[C@H](c3ccc(OC)cc3)N2C1=O	0	0	0	79
C[C@H](CO)N1C[C@H](C)[C@H](CN(C)Cc2ccc(C(=O)Nc3ccccc3N)cc2)Oc2c(cccc2N(C)C)C1=O	124	0	0	-
FC(F)(F)c1cc(C#CCN2CCCCC2)cc(C(F)(F)F)c1	0	0	0	0
C[C@@H]1CN([C@@H](C)CO)C(=O)c2cc(NC(=O)Nc3ccccc3)ccc2O[C@@H]1CN(C)Cc1ccc(Oc2ccccc2)cc1	116.5	0	0	-
O=C(O)CCS(=O)(=O)c1cccc2cccnc12	0	0	0	-
O=C(CCCSc1nc(-c2ccco2)cc(C(F)(F)F)n1)NC1CCCC1	0	0	0	0
Cc1cc2c(c(=O)n1Cc1ccccn1)C(c1ccccc1)C(C#N)=C(N)O2 (configuration not stated)	0	0	0	-
C[C@H]1CN([C@@H](C)CO)C(=O)Cc2cc(NC(=O)NC3CCCCC3)ccc2O[C@@H]1CN(C)Cc1ccncc1	0	0	0	-
C[C@H]1CN([C@@H](C)CO)C(=O)c2cc(NC(=O)Cc3ccccc3)ccc2O[C@@H]1CN(C)Cc1ccc(Oc2ccccc2)cc1	92.8	-	0	-
O=C(Oc1ccccc1OC(=O)c1ccccc1)c1ccccc1	115	0	0	0
C[C@H](CO)N1C[C@H](C)[C@H](CN(C)Cc2ccc(Cl)c(Cl)c2)Oc2ccc(NC(=O)NC3CCCCC3)cc2CC1=O	100	0	0	0
C[C@@H]1CN([C@@H](C)CO)C(=O)Cc2cc(NS(=O)(=O)c3ccc(Cl)cc3)ccc2O[C@@H]1CN(C)Cc1ccc(-c2ccccc2)cc1	0	0	0	0
Nc1ncnc(Oc2cccc3cccnc23)c1[N+](=O)[O-]	107.7	0	0	-
COC(=O)CCS(=O)(=O)c1cccc2c(S(=O)(=O)CCC(=O)OC)cccc12	124	0	0	0
CSC1=N/C(=C\c2ccccc2C)C(=O)S1	0	0	0	0
C[C@@H]1CN([C@@H](C)CO)C(=O)c2cccc(NC(=O)c3ccc(-c4nccs4)cc3)c2O[C@H]1CN(C)Cc1ccc(Oc2ccccc2)cc1	111.3	0	0	0
c1ccc(CN2CCOCCN(Cc3ccccc3)CCOCC2)cc1	87	0	0	-
CCc1ccc(C(Nc2cc(C)ccn2)c2ccc3cccnc3c2O)cc1 (configuration not stated)	112	0	0	-
COC(=O)/C=C/S(=O)(=O)c1ccc(NC(C)=O)cc1	125.5	0	0	94.4
O=C(O)COc1ccc(Cl)cc1C1C2=C(CCCC2=O)NC2=C1C(=O)CCC2	0	0	0	-
SMILES	NOMO-1 viab	PD-1 reversal	MITF inhib	Shh pathway inh
CCOC(=O)c1cnc2c(c(C)nn2C)c1Sc1nnc(SC)s1	125	0	0	84
COc1ccc(CN(C)C[C@@H]2Oc3c(NC(=O)Nc4ccc(F)cc4)cccc3C(=O)N([C@@H](C)CO)C[C@H]2C)cc1	110	0	0	0
Cc1ccnc(SCC(=O)c2ccc([N+](=O)[O-])cc2)n1	0	0	0	-
N#Cc1ccccc1NC(=O)COc1ccccc1[N+](=O)[O-]	0	0	0	-
S=C(c1ccccc1)N1CCN(Cc2ccccc2)CC1	0	0	0	0
CC1(C)Cc2c(sc(NC(=O)C(c3ccccc3)c3ccccc3)c2C#N)CO1	0	0	0	0
COc1cccc2c1C(=O)c1c(O)c3c(c(O)c1C2=O)C[C@@](O)(C(C)=O)C[C@@H]3O[C@H]1C[C@H](N)[C@H](O)[C@H](C)O1	120.6	-	0	98.6
CSC1=N/C(=C\c2ccc(Br)cc2)C(=O)S1	131	0	0	0
NCCCN(Cc1ccco1)C1CCCC1	106	0	0	-
C[C@H](CO)N1C[C@H](C)[C@H](CN(C)Cc2ccc(Oc3ccccc3)cc2)Oc2c(NC(=O)Nc3cccc4ccccc34)cccc2C1=O	122	0	0	0
C[C@@H]1CN([C@H](C)CO)C(=O)c2cccc(NC(=O)C3CCOCC3)c2O[C@H]1CN(C)Cc1ccc(C(=O)Nc2ccccc2N)cc1	0	0	0	-
C[C@@H]1CN([C@H](C)CO)C(=O)Cc2cc(NC(=O)Nc3ccccc3)ccc2O[C@@H]1CN(C)Cc1ccc(Oc2ccccc2)cc1	115	0	0	0
Cc1noc(C)c1NC(=O)Nc1ccc2c(c1)CC(=O)N([C@@H](C)CO)C[C@H](C)[C@H](CN(C)Cc1ccc(Oc3ccccc3)cc1)O2	100	0	0	0
O=C(COc1ccc([N+](=O)[O-])cc1)Nc1cc(Cl)ccc1O	0	0	0	-
CCc1ccc[n+](OC(=O)N(CC)CC)c1	102	0	0	-
COc1ccc(C2C3=C(CC(C)(C)CC3=O)N(C)C3=C2C(=O)CC(C)(C)C3)cc1	0	0	0	0
CN1C(=O)C(=Cc2cccn2-c2ccc(N(C)C)cc2)C(=O)N(C)C1=S	0	0	0	0
CCNc1cc(N)[n+](CC)c2n[nH]c(N)c12	106	0	0	0
Cn1c(SCC(=O)Nc2ccc(Cl)cc2Cl)nc2ccccc2c1=O	0	0	0	-
O=c1c2ccccc2nc(SCc2ccc3c(c2)OCO3)n1-c1ccccc1	0	0	0	-
Fc1ccccc1OCCSc1nc2ccccc2s1	0	0	0	0
Cc1ccc(NC(=O)CSc2nc(-c3ccccc3)c(-c3ccccc3)[nH]2)c(C)c1	0	-	0	-
COc1ccc(CN(C)C[C@H]2Oc3c(NC(=O)Nc4ccc(OC)cc4)cccc3C(=O)N([C@@H](C)CO)C[C@H]2C)cc1	0	0	0	0
